Compound activity (PubChem)
Shown are actives, neighbours in structure and some others; about 19% of the full set was active somewhere.
Lassa entry inh = qHTS for Inhibitors of binding or entry into cells for Lassa Virus; Lassa virus pseudotype entry inhibition, cell reporter; Potency, µM (series often up to 37.9 µM), usual class: inhibitors; 1.2% of 300,000 active; AID 540256, 2011; calls by dose curve; tested in HEK293 cells; also: nearly all actives have a fitted effect of over 50% in size
CHX counter = Cycloheximide Counterscreen for Small Molecule Inhibitors of Shiga Toxin; cell reporter, cycloheximide protein synthesis inhibition counterscreen; max response, %; 12% of 300,000 active; in the data active = max response mostly above about 13%, no sharp cut-off; inactive = mostly below about 14%; also: read at 38.3 µM for the half of the compounds with a filed dose
Pf growth 48h = Primary qHTS for delayed death inhibitors of the malarial parasite plastid, 48 hour incubation. AID 504832, 2011. 5.9% of 310,000 active. Potency, µM (highest dose often 28.7 µM), hits mostly inhibitors. P. falciparum luciferase growth in erythrocytes, 48 h
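A one-generation exposure of luciferase-tagged malaria parasites in RPMI 1640/Albumax erythrocyte culture, 37 C and 5% CO2. Inhibition is inferred from decreased luminescence after adding detection reagent.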
MARV entry inh = qHTS for inhibitors of binding or entry into cells for Marburg Virus | Marburg virus pseudotyped entry inhibition, cell reporter | Potency, µM (titrated, usually from 37.8 µM), most hits filed as inhibitors | 1.8% of 300,000 active; calls by dose curve; tested in HEK293 cells
Shiga inhibitor = A qHTS for Small Molecule Inhibitors of Shiga Toxin. Vero cells, Shiga toxin protein synthesis inhibition reporter. inhibition, % at 38.7 µM. 9.2% of 290,000 active. AID 2315, 2010; in the data active = inhibition mostly above about 28%, no sharp cut-off; inactive = mostly below about 43%
Pf growth 96h = Primary qHTS for delayed death inhibitors of the malarial parasite plastid, 96 hour incubation; P. falciparum luciferase reporter growth, 96 h; AID 504834, 2011; 6.9% of 320,000 active; Potency, µM (top dose mostly 28.7 µM), usual class: inhibitors
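Readout is luminescence from an integrated firefly luciferase in P. falciparum. Red cells, 2% hematocrit and 0.05% parasitemia final, were cultured with compound through two parasite generations (96 hours) at 37 C, 5% CO2.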
A number is an active result; . = inactive; ? = inconclusive; / = no result shown. Unless noted, calls follow the shape of the dose curve; as a rule, active = well fitted inhibition curve with a large enough effect; inconclusive = small, poorly fitted or top-dose-only effect, or another doubt; inactive = no such curve, though single readings can be large or run the other way.

SMILES | Lassa entry inh | CHX counter | Pf growth 48h | MARV entry inh | Shiga inhibitor | Pf growth 96h
CS(=O)(=O)c1ccc(-c2cn3cc(C(=O)O)ccc3n2)cc1 | ? | . | . | ? | . | .
COc1ccccc1CNC(=O)CN1C(=O)CSc2ccc(S(=O)(=O)N(C)C)cc21 | . | / | / | / | / | /
Nc1ccccc1Nc1cc(-c2ccccc2)[nH]n1 | . | 29 | ? | ? | 55 | ?
Cc1cc(C)cc(Nc2ncc3c(n2)CC(c2ccco2)CC3=O)c1 (stereo not given) | ? | . | . | . | . | .
Cc1ccc(NC(=O)COC(=O)/C=C/c2ccc(Br)o2)cc1S(=O)(=O)N(C)C | / | . | . | / | . | .
CCC(C)COC(c1ccccc1)(c1ccccc1)C(Oc1nc(C)cc(C)n1)C(=O)O (stereo not given) | . | . | . | ? | . | .
CCOc1ccc(NC(=S)NN2C(C)CCCC2C)cc1 (stereo not given) | . | . | . | . | . | .
COc1ccccc1NS(=O)(=O)c1cccc(C(=O)N/N=C/c2c(CO)cnc(C)c2O)c1 | / | / | 12µM | / | / | ?
COC(=O)COc1ccc(C2Nc3c(Cl)ccc(C(=O)O)c3C3C=CCC32)cc1 (stereo not given) | . | . | . | . | . | ?
CC(=O)Nc1ccc(Nc2nc(-c3sc(NC(C)=O)nc3C)cs2)cc1 | ? | . | ? | 3.2µM | . | ?
CCOC(=O)/C(=C\C=C\c1ccccc1)NC(=O)c1ccccc1 | ? | . | . | ? | . | .
CCOCC(=O)Nc1cc(C(=O)NCCc2ccccc2)ccc1Cl | . | 42 | . | ? | 43 | .
O=C(Nc1ccc([N+](=O)[O-])cc1)C1CC1(c1ccccc1)c1ccccc1 (stereo not given) | . | . | 11.7µM | ? | . | ?
O=C(NC(Cc1ccccc1)C(=O)O)C1CCN(S(=O)(=O)c2ccccc2C(F)(F)F)CC1 (stereo not given) | / | . | . | / | . | .
COc1cc(/C=N/N2C(=O)C3C4c5ccccc5C(c5ccccc54)C3C2=O)ccc1O (stereo not given) | 13µM | . | . | ? | . | .
O=C(c1cccc(Cl)c1)N1c2nc(-c3ccco3)nn2C2(CCCCC2)[C@@H]2CCCC[C@@H]21 | . | / | / | . | / | /
COc1ccc(OC)c(-c2nn(-c3ccccc3)cc2C(=O)N2CCc3ccccc3C2)c1 | / | / | 10µM | / | / | ?
Cn1c(-c2c(N)n(C3CCCC3)c3nc4ccccc4nc23)nc2ccccc21 | . | . | 11.7µM | ? | . | 8.28µM
CC(C)(C)OC(=O)N1CCCC1C(=O)N1CCCC1C(=O)N1CCCC1C(=O)O (stereo not given) | . | . | . | . | . | .
Cc1ccc(S(=O)(=O)c2cc3ccccc3nc2N)cc1 | . | . | ? | . | . | 9.3µM
Cc1ccc(SCCNC(=O)/C=C/c2cccc([N+](=O)[O-])c2)cc1 | . | . | . | . | . | .
Cc1cc(C)c2c(c1)c1nnc(SCCN3CCOCC3)nc1n2C | / | . | . | / | . | .
CCc1nn(-c2ccccc2)c2c1-c1cc(OC)c(OC)cc1C1(N2)C(=O)Nc2ccccc21 (stereo not given) | . | . | / | . | . | 2.6µM
COc1ccc(Nc2nc3c([nH]2)c(=O)[nH]c(=O)n3C)cc1 | . | . | . | . | . | 13µM
O=c1cc(-c2ccc3c(c2)OCCO3)oc2ccc(Cl)cc12 | . | 46.6 | . | . | 75.5 | .
SMILES | Lassa entry inh | CHX counter | Pf growth 48h | MARV entry inh | Shiga inhibitor | Pf growth 96h
Cc1ccc(CN2CC(C(=O)N3CCN(c4ccccc4Cl)CC3)CC2=O)cc1 (stereo not given) | / | / | 6.6µM | / | / | 12µM
O=[N+]([O-])c1cccc(NC(=S)Nc2nc(-c3ccc(Cl)cc3Cl)cs2)c1 | / | . | 5.9µM | / | . | .
CCN(CC(=O)NCc1ccc(F)cc1)Cc1nc2ccccc2c(=O)[nH]1 | . | . | ? | . | . | ?
CSc1ncc(C(=O)Nc2cc(Cl)ccc2C)c(-c2ccccc2)n1 | . | / | / | / | / | /
COC(=O)c1ccc(Cn2cnc3c(sc4nc(N5CCOCC5)c5c(c43)CCCC5)c2=O)o1 | ? | . | 1.65µM | ? | . | .
COc1cc([N+](=O)[O-])ccc1NC(=S)NNC(=O)CCC(=O)Nc1ccccc1Cl | . | 33 | . | . | 28 | .
Cc1cc(-c2nnc(SCC(=O)NC3CCCC3)o2)no1 | . | . | . | . | . | .
COc1cc(CNCc2ccco2)ccc1OCc1ccccc1 | . | 33 | . | ? | 61 | .
CCOC(=O)CCn1c(=S)n(CCC(=O)OCC)c2ccccc21 | / | . | 3.7µM | / | . | .
O=C(COC(=O)/C=C/c1ccccc1[N+](=O)[O-])NCC1CCCO1 (stereo not given) | . | . | . | . | . | .
Cc1ccc(NC(=S)c2ccc(N(C)C)cc2)cc1 | ? | 53 | . | ? | 78 | .
Cc1cc2oc(=O)cc(Cn3nnc(-c4ccc(Cl)cc4)n3)c2cc1C(C)C | / | . | 12µM | / | . | ?
COc1ccc(C(C)NC(=O)c2ccccc2)cc1 (stereo not given) | . | . | . | . | . | /
Cc1ccccc1C(=O)Nc1cc2c(cc1N1CCOCC1)n(C)c(=O)n2C | . | / | / | . | / | /
COc1cc(/C=N/NC(=O)CSc2ccccn2)ccc1O | / | . | . | / | . | .
CC(=O)N1CCN(Cc2nc3cc(NC(=O)c4ccccc4Cl)ccc3n2C)CC1 | / | . | ? | . | . | .
N#Cc1nc(-c2ccc(OCc3ccccc3Cl)cc2)oc1NCCCn1ccnc1 | / | 15 | 1.7µM | . | 26 | .
Cc1ccc(S(=O)(=O)NCC(=O)N(CC(=O)NCC2CCCO2)CC2CCCO2)cc1 (stereo not given) | . | . | . | . | . | ?
CC(=O)Nc1ccccc1C(=O)OCC(=O)c1ccc2ccccc2c1 | ? | 28 | . | . | 76 | .
C=CCOC(=O)C1=C(C)OC(N)=C(C#N)C1c1ccccc1F (stereo not given) | . | . | / | . | . | /
CC(=O)c1c(C)[nH]c(C(=O)COc2cc(C)cc(C)c2)c1C | . | . | . | ? | . | .
CC(C)Oc1ccc(N2C(=O)c3ccccc3C2=O)cc1 | . | 17.6 | / | . | . | .
CCN1CCN(c2ccc(S(=O)(=O)N3CCCCC3)cc2NC(=O)c2cccc(OC(F)F)c2)CC1 | ? | / | ? | ? | / | 10.4µM
Cn1c(=O)n(C)c2cc(N3CCOCC3)c(NC(=O)c3cccc(Cl)c3)cc21 | / | . | . | / | . | 1.65µM
Nc1nc(-c2cccc(F)c2)cs1 | . | . | . | . | . | .
NC(=O)C1CCN(c2ncnc3c2c(-c2ccccc2)cn3-c2ccccc2)CC1 | / | . | / | / | . | 10.4µM
Cc1ccc(CNC(=O)C(CCC(N)=O)NC(=O)OCc2ccccc2)cc1 (stereo not given) | . | . | . | . | . | .
CC1(c2cccc(Br)c2)NC(=O)N(CC(=O)c2ccc3c(c2)OCCO3)C1=O (stereo not given) | . | / | / | . | / | /
